The values below come from PubChem BioAssay (Tox21).

Assay [1] in a line: Nuclear factor erythroid 2-related factor 2/antioxidant responsive element (Nrf2/ARE) small molecule agonists: qHTS cell viability counter screen in human keratinocytes (AID 1919968; active = well fitted curve in the direction sought with a large enough effect in the repeat runs; an effect the other way counts as inactive or inconclusive; also: nearly all actives have a fitted effect of over 55% in size). An outline of the steps: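 Seed 1,500 KeratinoSens cells per well, then incubate 5 h at 37 C/5% CO2. Add compounds in DMSO and incubate 23 h. Add CellTiter-Fluor, wait 1 h and read fluorescence.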
Background: qHTS replaces the single test concentration by a dilution series.

The nature of assay [2]: Nuclear factor erythroid 2-related factor 2/antioxidant responsive element (Nrf2/ARE) small molecule agonists: luciferase reporter gene qHTS assay in human keratinocytes (AID 1919969). Also: nearly all actives have a fitted effect of over 35% in size. Also: potency is read from the fitted curve at half-maximal effect. Background: In a reporter assay the amount or activity of a reporter protein is the signal.
Assay [3] has as its target Gonadotropin-releasing hormone receptor (Homo sapiens) (UniProt P30968). The assay is described as follows: Human gonadotropin-releasing hormone receptor (GnRHR) small molecule agonists, calcium flux assay in GnRHR-HEK293 cells (AID 1920063). Also: nearly all actives have a fitted effect of over 35% in size. An outline of the steps: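 Cells: HEK293 stably expressing human GnRHR. Steps: overnight (18 h) culture, 1 h calcium dye loading at 37 C, compound addition, kinetic fluorescence read at 480/540 nm. Each compound tested at 15 concentrations in triplicate.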
On the technique in general: Calcium flux is commonly read through the fluorescence of an indicator in the cells.

The target of assay [4] is KiSS-1 receptor (Homo sapiens) (UniProt Q969F8). The assay is described as follows: Human kisspeptin (KISS1R) small molecule agonists, calcium flux assay in KISS1R-HEK293 cells (AID 1920064; active = well fitted curve in the direction sought with a large enough effect in the repeat runs; an effect the other way counts as inactive or inconclusive). An outline of the steps:
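Cells plated and incubated 18 h; dye added, 1 h at 37 C; compounds in DMSO pinned in; signal read at 480/540 nm every second for 3 min. Each compound tested at 15 concentrations in triplicate.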

Assay [5] is described as follows: G protein-coupled receptor (GPCR) small molecule agonists, calcium flux assay: HEK293 wild type cell line counter screen (AID 1920065). An outline of the steps: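 Counter-screen of the Tox21 10K library for non-specific calcium release: dye-loaded cells received compounds in DMSO and were monitored by kinetic fluorescence (480/540 nm, 3 min). Fifteen concentrations, run in triplicate.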

Assay [6] in a line: p53 small molecule agonists, cell-based qHTS assay with human liver microsomes (AID 1963577). Also: potency is read from the fitted curve at half-maximal effect. An outline of the steps: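 In this qHTS, p53 response-element beta-lactamase cells receive test compound together with a microsome/NADPH activating system (0.5 mg/mL final each) and are incubated 16 h at 37 C before LiveBLAzer fluorescence detection.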
The nature of assay [7]: p53 small molecule agonists, cell-based qHTS assay with rat liver microsomes (AID 1963578). An outline of the steps: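 Agonist mode in p53RE-bla reporter cells, with compounds co-incubated 16 h at 37 C alongside 0.5 mg/mL rat liver microsomes and 0.5 mg/mL NADPH (final), followed by a 2 h LiveBLAzer detection step.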
Assay [8] is described as follows: p53 small molecule agonists, cell-based qHTS assay with human liver microsomes: qHTS cell viability counter screen (AID 1963579). Also: nearly all actives have a fitted effect of over 45% in size. An outline of the steps:
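Metabolically activated exposure: compounds, human liver microsomes and NADPH (0.5 mg/mL final apiece) were added to p53RE-bla cells seeded 5 h earlier, left 16 h at 37 C, and then assessed for viability by CellTiter-Glo luminescence.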

Assay [9] can be described thus: p53 small molecule agonists, cell-based qHTS assay with rat liver microsomes: qHTS cell viability counter screen (AID 1963580). Also: nearly all actives have a fitted effect of over 45% in size. The gist of the method: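 Viability is assessed in parallel with the p53 reporter read: HCT-116 p53RE-bla cells receive compounds plus rat microsomes and NADPH (0.5 mg/mL final apiece), incubate 16 h at 37 C, and then CellTiter-Glo luminescence is recorded.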

A short description of assay [10]: p53 small molecule agonists, cell-based qHTS assay: qHTS cell viability counter screen (AID 1963581). Also: nearly all actives have a fitted effect of over 45% in size. The gist of the method: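 Cells: HCT-116 with p53 response element-driven beta-lactamase. Treatment: 16 h, 37 C, compounds in DMSO. Read: CellTiter-Glo luminescence after 30 min RT.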
In assay [11] the target is 5-hydroxytryptamine receptor 2A (Homo sapiens) (UniProt P28223). Nature of the assay: 5-hydroxytryptamine receptor 2A (HTR2A) small molecule agonists, cell-based qHTS assay (AID 1963587). Also: nearly all actives have a fitted effect of over 30% in size. The gist of the method:
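CHO cells stably expressing human HTR2A, plated 18 h, loaded with calcium dye 1 h at 37 C. Agonist mode: compounds added and intracellular calcium fluorescence recorded kinetically for 2 min at 1 sec intervals.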

In assay [12] the target is Muscarinic acetylcholine receptor M1 (Homo sapiens) (UniProt P11229). Nature of the assay: Cholinergic receptor muscarinic 1 (CHRM1) small molecule antagonists, cell-based qHTS assay (AID 1963588). Also: nearly all actives have a fitted effect of over 40% in size. An outline of the steps:
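CHRM1-CHO calcium-flux assay, antagonist mode. Cells were seeded 18 h, dye-loaded 1 h at 37 C and given compound for 5 min at RT, then acetylcholine was added at 50nM. FDSS fluorescence was read 3 min; 15 concentrations, three runs.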

Assay [13] shares this target. Nature of the assay: Cholinergic receptor muscarinic 1 (CHRM1) small molecule agonists, cell-based qHTS assay (AID 1963589). Also: nearly all actives have a fitted effect of over 35% in size. The gist of the method: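 Agonist-mode qHTS in CHO cells stably carrying human muscarinic M1. Intracellular calcium is tracked by fluorescence every second after compound transfer; each compound runs at 15 concentrations in three independent runs.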

The nature of assay [14]: cAMP Responsive Elements (CRE) small molecule agonists, cell-based qHTS assay (AID 1963590). An outline of the steps:
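Agonist mode qHTS in CRE-bla HEK 293T cells: compounds dosed from DMSO for 3 h at 37 C/5% CO2, followed by LiveBLAzer B/G FRET substrate for 2 h at room temperature.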

A short description of assay [15]: cAMP Responsive Elements (CRE) small molecule antagonists, cell-based qHTS assay (AID 1963591; active = well fitted inhibition curve with a large enough effect in the signal ratio in the repeat runs, not every such curve was filed as active; the % refers to the signal ratio). The gist of the method:
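Antagonist mode: test compounds are co-incubated with the adenylyl cyclase activator NKH477 (0.25 uM final) on CRE-bla HEK293T cells for 3 h at 37 °C, followed by LiveBLAzer substrate loading.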

The target of assay [16] is Beta-2 adrenergic receptor (Homo sapiens) (UniProt P07550). Nature of the assay: Adrenergic beta2 receptor (ADRB2) small molecule antagonists, cell-based qHTS assay (AID 1963592). Also: series mostly up to about 92 µM; nearly all actives have a fitted effect of over 50% in size. An outline of the steps:
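Cells (CHO, stable ADRB2 overexpression) incubated 18-20hr at 37C; compounds added from DMSO; agonist mix (1nM isoproterenol, 100uM IBMX, 25uM Ro-20-1724) added; 0.5hr RT; d2-cAMP and anti-cAMP-cryptate added; 1hr RT; 665/615 nm read.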

Assay [17] has as its target D(2) dopamine receptor (Homo sapiens) (UniProt P14416). Nature of the assay: Dopamine D2 receptor (DRD2) small molecule agonists, cell-based qHTS assay (AID 1963594). Also: nearly all actives have a fitted effect of over 35% in size. An outline of the steps: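 HEK293 cells stably expressing human DRD2, pre-treated with PDE inhibitor Ro20-1724 (0.1 mM final) and compound 10 min at room temperature, then stimulated with NKH477 (200nM […]) for 30 min. cAMP read by HTRF (665/620 nm).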

The target is the same in assay [18]. Nature of the assay: Dopamine D2 receptor (DRD2) small molecule antagonists, cell-based qHTS assay (AID 1963595; active = well fitted inhibition curve with a large enough effect in the signal ratio in the repeat runs, with a control signal flat; the % refers to the signal ratio). An outline of the steps: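 DRD2-HEK293; 0.1 mM Ro20-1724; cpd 10 min RT; NKH477 200 nM + quinpirole 12 nM, 30 min RT; HTRF cAMP (cAMP-d2/anti-cAMP cryptate), 665/620 nm ratio after 1 h.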
Assay [19] has as its target Beta-2 adrenergic receptor (Homo sapiens) (UniProt P07550). The assay is described as follows: Adrenergic beta2 receptor (ADRB2) small molecule agonists, cell-based qHTS assay (AID 1963593).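 Also: CHO cells stably overexpressing human ADRB2.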 An outline of the steps: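 CHO cells stably over-expressing ADRB2 were plated overnight at 37C, then dosed with compounds plus a stimulation mix containing 100uM IBMX and 25uM Ro-20-1724 for 0.5hr at room temperature. cAMP was measured by HTRF competition, 1hr.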

The structures appear in SMILES notation. Records with an inconclusive call do not appear. Calls of active or inactive are those of the source. Unless noted, calls follow the shape of the full dose curve.

KiSS-1 receptor (Homo sapiens), sequence (Q969F8 whole entry, looked up): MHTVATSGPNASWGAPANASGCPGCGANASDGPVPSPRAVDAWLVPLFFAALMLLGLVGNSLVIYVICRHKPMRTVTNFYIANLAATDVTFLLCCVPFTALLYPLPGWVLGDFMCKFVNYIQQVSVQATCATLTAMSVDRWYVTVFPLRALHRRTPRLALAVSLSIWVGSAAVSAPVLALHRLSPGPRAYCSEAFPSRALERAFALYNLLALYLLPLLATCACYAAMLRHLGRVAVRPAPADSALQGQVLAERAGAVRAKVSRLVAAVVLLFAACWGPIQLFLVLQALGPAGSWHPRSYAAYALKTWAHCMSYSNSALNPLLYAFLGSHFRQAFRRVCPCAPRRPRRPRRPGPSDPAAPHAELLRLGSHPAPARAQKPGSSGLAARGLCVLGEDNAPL
5-hydroxytryptamine receptor 2A (Homo sapiens), sequence (P28223 whole entry, looked up): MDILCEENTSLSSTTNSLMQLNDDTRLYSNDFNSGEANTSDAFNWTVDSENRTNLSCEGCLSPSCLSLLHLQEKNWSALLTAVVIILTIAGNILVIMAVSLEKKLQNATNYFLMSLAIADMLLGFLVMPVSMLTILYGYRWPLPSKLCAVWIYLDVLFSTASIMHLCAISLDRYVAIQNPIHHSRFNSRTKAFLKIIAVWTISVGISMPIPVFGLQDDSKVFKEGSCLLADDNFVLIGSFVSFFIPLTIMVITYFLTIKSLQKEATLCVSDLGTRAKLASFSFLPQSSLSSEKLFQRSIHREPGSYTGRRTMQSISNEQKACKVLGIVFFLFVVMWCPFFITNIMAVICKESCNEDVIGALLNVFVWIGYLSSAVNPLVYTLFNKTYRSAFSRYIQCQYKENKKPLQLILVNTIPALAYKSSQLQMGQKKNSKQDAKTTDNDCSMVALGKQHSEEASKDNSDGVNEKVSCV
D(2) dopamine receptor (Homo sapiens), sequence (P14416 whole entry, looked up): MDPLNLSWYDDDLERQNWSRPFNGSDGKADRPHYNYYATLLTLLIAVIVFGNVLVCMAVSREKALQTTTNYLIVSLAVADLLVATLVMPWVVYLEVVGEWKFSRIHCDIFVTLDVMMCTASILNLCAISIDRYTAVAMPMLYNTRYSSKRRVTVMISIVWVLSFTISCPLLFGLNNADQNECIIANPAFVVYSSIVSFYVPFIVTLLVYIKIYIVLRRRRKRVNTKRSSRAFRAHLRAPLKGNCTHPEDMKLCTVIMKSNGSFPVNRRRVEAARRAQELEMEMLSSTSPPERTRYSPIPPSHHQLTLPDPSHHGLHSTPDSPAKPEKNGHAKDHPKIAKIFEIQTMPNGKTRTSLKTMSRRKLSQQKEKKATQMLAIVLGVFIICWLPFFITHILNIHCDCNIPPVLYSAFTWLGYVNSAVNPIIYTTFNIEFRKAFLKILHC
Gonadotropin-releasing hormone receptor (Homo sapiens), sequence (P30968 whole entry, looked up): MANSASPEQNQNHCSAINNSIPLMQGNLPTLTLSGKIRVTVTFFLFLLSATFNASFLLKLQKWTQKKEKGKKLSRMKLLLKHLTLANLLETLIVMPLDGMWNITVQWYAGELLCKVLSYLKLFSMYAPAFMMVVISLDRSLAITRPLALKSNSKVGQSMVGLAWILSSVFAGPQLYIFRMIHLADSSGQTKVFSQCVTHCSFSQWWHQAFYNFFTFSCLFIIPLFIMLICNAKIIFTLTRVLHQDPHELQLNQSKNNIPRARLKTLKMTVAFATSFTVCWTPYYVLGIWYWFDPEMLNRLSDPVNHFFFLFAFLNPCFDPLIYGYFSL
Muscarinic acetylcholine receptor M1 (Homo sapiens), sequence (P11229 whole entry, looked up): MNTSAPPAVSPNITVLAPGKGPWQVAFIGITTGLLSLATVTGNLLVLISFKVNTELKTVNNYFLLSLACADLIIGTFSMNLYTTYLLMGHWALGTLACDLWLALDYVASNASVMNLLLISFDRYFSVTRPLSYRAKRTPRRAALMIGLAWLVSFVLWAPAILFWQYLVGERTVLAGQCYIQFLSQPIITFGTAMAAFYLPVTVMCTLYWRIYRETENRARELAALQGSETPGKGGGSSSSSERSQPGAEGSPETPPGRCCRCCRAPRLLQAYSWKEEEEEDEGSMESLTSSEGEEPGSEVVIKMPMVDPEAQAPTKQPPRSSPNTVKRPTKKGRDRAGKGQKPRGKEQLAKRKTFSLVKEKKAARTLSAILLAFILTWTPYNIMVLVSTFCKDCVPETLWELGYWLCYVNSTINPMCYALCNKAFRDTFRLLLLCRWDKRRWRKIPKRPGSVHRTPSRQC
Beta-2 adrenergic receptor (Homo sapiens), sequence (P07550 whole entry, looked up): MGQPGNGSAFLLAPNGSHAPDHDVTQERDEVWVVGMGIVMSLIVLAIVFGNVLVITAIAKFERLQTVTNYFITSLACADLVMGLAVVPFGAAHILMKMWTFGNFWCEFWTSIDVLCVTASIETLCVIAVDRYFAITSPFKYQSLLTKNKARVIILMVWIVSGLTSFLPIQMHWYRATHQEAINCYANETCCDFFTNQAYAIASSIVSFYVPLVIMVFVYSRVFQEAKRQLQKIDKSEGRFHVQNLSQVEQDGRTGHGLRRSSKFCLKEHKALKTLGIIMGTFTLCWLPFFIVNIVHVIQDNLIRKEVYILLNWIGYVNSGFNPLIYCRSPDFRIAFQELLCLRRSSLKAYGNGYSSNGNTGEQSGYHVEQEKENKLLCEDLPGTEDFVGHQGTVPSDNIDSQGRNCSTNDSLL

As for `O=C1C(=O)c2ccccc2C(O)=C1C1CCC(c2ccc(Cl)cc2)CC1` (stereo unspecified), the Potency result in assay [1], in [3], in [6], in assay [7], in assay [8] and in assay [9] was “inactive” throughout. In addition, the Potency result in [10], in [11], in [12], in assay [13], in [14] and in assay [15] was “inactive” throughout. The Potency result in assay [16], in assay [17] and in [18] was “inactive” each time. Also, the Potency in assay [2] was 13.3 µM (active). The outcome in assay [4] and in assay [5] was inactive.

In the case of `Clc1ccc2n[nH]nc2c1`, the Potency entry in [1], in [2], in [3], in [7], in assay [8] and in [9] was “inactive” throughout. The Potency entry in assay [10], in assay [11], in [12], in [13], in [14] and in assay [16] was “inactive” throughout. For the same compound, the Potency entry in assay [19], in assay [17] and in assay [18] was “inactive” throughout. Moreover, the outcome in assay [4] and in [5] was inactive. The Potency in [6] was 28.9 µM (active).

For the compound `CCOC(=O)c1cccnc1`, the Potency result in [1], in [2], in [3], in [6], in [7] and in assay [8] was “inactive” each time. The Potency entry in assay [9], in assay [10], in assay [11], in assay [12], in [13] and in assay [14] was “inactive” each time. For the same compound, the Potency result in assay [16], in assay [17] and in [18] was “inactive” throughout. The result in [4] and in [5] was inactive.

`OCCSc1ccccc1`: the Potency entry in assay [1], in [2], in [3], in [6], in [7] and in [8] was “inactive” throughout. Besides, the Potency entry in assay [9], in assay [10], in [11], in [12], in [13] and in assay [14] was “inactive” in each case. Also, the Potency result in [16], in assay [19], in assay [17] and in [18] was “inactive” in each case. For the same compound, the result in assay [4] and in assay [5] was inactive.

As to `CCCCCC(=O)OCC`, the Potency result in assay [1], in assay [2], in assay [3], in assay [6], in [7] and in assay [8] was “inactive” throughout. In addition, the Potency result in [9], in assay [10], in [11], in [12], in assay [13] and in assay [14] was “inactive” throughout. The Potency result in [15], in assay [16], in [19], in assay [17] and in [18] was “inactive” in each case. The result in [4] and in assay [5] was inactive.

As for `O=C(CO)[C@@H](O)[C@H](O)[C@@H](O)CO`, the Potency entry in assay [1], in assay [2], in assay [3], in assay [6], in assay [7] and in [8] was “inactive” each time. Further, the Potency result in assay [9], in assay [10], in assay [11], in [12], in assay [13] and in assay [15] was “inactive” in each case. In addition, the Potency entry in [16], in assay [19], in assay [17] and in assay [18] was “inactive” each time. The result in assay [4] and in [5] was inactive.

Regarding `C=CC/C=C/C`, the Potency result in assay [1], in [2], in assay [3], in assay [6], in assay [7] and in assay [8] was “inactive” each time. In addition, the Potency entry in [9], in assay [10], in assay [11], in assay [12], in assay [13] and in assay [14] was “inactive” in each case. Moreover, the Potency result in assay [15], in [16], in assay [17] and in assay [18] was “inactive” each time. For the same compound, the result in assay [4] and in assay [5] was inactive.
